High-throughput results as filed in PubChem.
Shiga inhibitor: A qHTS for Small Molecule Inhibitors of Shiga Toxin; Vero cells, Shiga toxin protein synthesis inhibition reporter; inhibition, % at 38.7 µM; 290,000 compounds, 9.2% hits; in the data active means inhibition mostly above about 28%, no sharp cut-off; inactive means mostly below about 43%; further: 0% is about no effect
CHX counter: Cycloheximide Counterscreen for Small Molecule Inhibitors of Shiga Toxin | cell reporter, cycloheximide protein synthesis inhibition counterscreen | max response, % | 300,000 compounds, 12% hits | AID 2314, 2010; in the data active means max response mostly above about 13%, no sharp cut-off; inactive means mostly below about 14%; further: read at 38.3 µM for the half of the compounds with a filed dose; 0% is about no effect
Sm TGR inh: qHTS Assay for the Inhibitors of Schistosoma Mansoni Peroxiredoxins; Potency, µM (highest dose often 114 µM), without a hit: at the highest dose activity change, negative = inhibition, usual class: inhibitors; Schistosoma mansoni thioredoxin glutathione reductase (TGR), Q962Y6; purified TGR, DTNB reduction, TNB absorbance 405 nm; 360,000 compounds, 3% hits; further: potency means the concentration at half of the fitted maximal effect; on the % scale 0 is the no-effect control and ±100 the full control effect; nearly all actives have a fitted effect of over 60% in size
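First, TGR (20 nM dispensed) and NADPH were mixed with compound. Second, a 15 min room-temperature incubation followed. Third, further NADPH and then DTNB were added to start the reaction. Finally, TNB absorbance was monitored kinetically.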
Pf growth 96h: Primary qHTS for delayed death inhibitors of the malarial parasite plastid, 96 hour incubation; P. falciparum luciferase reporter growth, 96 h; Potency, µM (titrated, usually from 28.7 µM), for the others: top-dose activity change, negative = inhibition, actives largely listed as inhibitors; 320,000 compounds, 6.9% hits; AID 504834, 2011; further: potency means the concentration at half of the fitted maximal effect; on the % scale 0 is the no-effect control and ±100 the full control effect
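Luminescence readout: decreased luciferase signal marks inhibited growth of reporter-expressing P. falciparum in infected red cells (2% hematocrit, 0.05% parasitemia final), exposed to compound two generations (96 h, 37 C, 5% CO2).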
NS1 function inh: qHTS Assay for Inhibitors of Influenza NS1 Protein Function; 270,000 compounds, 0.4% hits; Potency, µM (highest dose often 46.1 µM), for inactives: top-dose activity, positive = more growth; AID 2326, 2010; calls by dose curve; further: potency means the concentration at half of the fitted maximal effect; actives are rising curves; nearly all actives have a fitted effect of over 50% in size
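A cell-based growth assay was used: compounds that relieve NS1-induced slow growth of budding yeast raise OD600. Assay medium was yeast nitrogen base with ammonium sulphate and -URA supplement, pH 6.0, with 2% galactose.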
Pf growth 48h: Primary qHTS for delayed death inhibitors of the malarial parasite plastid, 48 hour incubation | P. falciparum luciferase growth in erythrocytes, 48 h | 310,000 compounds, 5.9% hits | Potency, µM (highest dose often 28.7 µM), inactives show at the top dose activity change, negative = inhibition, actives largely listed as inhibitors; further: potency means the concentration at half of the fitted maximal effect; on the % scale 0 is the no-effect control and ±100 the full control effect
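First compound was added to culture medium, then infected red cells at 0.1% parasitemia and 2% hematocrit (final). After incubation at 37 C under 5% CO2, luciferase detection reagent was dispensed and light output recorded.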
* marks the source's active call; other numbers are inactive results; [ ] = another dose, or the depositor's remark. Sampled rows, rich in hits. Any-hit rate of the full collection: about 21%. Unless noted, the call rests on the fitted dose curve; in most records, active means well fitted curve in the direction sought with a large enough effect; inconclusive means small, poorly fitted or top-dose-only effect, or another doubt; inactive means no such curve, though single readings can be large; an effect the other way counts as inactive or inconclusive.

Screening CCCCCc1cc(=O)oc2c(C(CCN3CCCC3)c3cc(OC)c(OC)c(OC)c3)c(OC)cc(OC)c12 (stereo unspecified) returned Shiga inhibitor -14.1, CHX counter -14.1, Sm TGR inh -1.6%, Pf growth 96h 3.29µM*, NS1 function inh -2.5% and Pf growth 48h 2.62µM*.
Screening Cn1cc(S(=O)(=O)N2CCOCC2)cc1C(=O)Nc1ccc(Cl)cc1 returned Shiga inhibitor 38.6*, CHX counter 7.7, Sm TGR inh -23.0%, Pf growth 96h 7.38µM*, NS1 function inh -15.5% and Pf growth 48h 29.7%.
For N#Cc1ccccc1Cn1cc(/C=C/[N+](=O)[O-])c2ccccc21 the results were Shiga inhibitor -21.4, CHX counter -11.3, Sm TGR inh -31.1%, Pf growth 96h 21.4%, NS1 function inh -4.8% and Pf growth 48h 9.28µM*.
For O=C(NCc1ccc(Cl)cc1)c1ccncc1 the results were CHX counter -2.4, Sm TGR inh -20.4%, Pf growth 96h inconclusive, NS1 function inh -2.5% and Pf growth 48h 3.4%.
`COc1cccc(NC(=S)NC2CC3CCCC(C2)N3C2CCCC2)c1` (stereo unspecified) gave Shiga inhibitor -6.2, CHX counter 0.9, Sm TGR inh -30.3%, Pf growth 96h 7.2%, NS1 function inh -2.2% and Pf growth 48h inconclusive.
`CC(C)c1onc(C(=O)NCc2ccc(F)cc2)c1[N+](=O)[O-]` gave Shiga inhibitor -5.4, CHX counter -3.2, Sm TGR inh -16.3%, Pf growth 96h inconclusive, NS1 function inh 5.6% and Pf growth 48h inconclusive.
O=[N+]([O-])c1cccc(N/N=C/c2cccc(O)c2O)c1 was read as Shiga inhibitor 85.3*, CHX counter 39.8*, Sm TGR inh -30.3%, Pf growth 96h 0.9%[5.75 µM] and Pf growth 48h inconclusive.
O=C(Cn1cc(C(F)(F)F)cc(Cl)c1=O)NCc1ccccc1 was read as Shiga inhibitor 73.2*, CHX counter 43.9*, Sm TGR inh -2.1%, Pf growth 96h 72.5%, NS1 function inh -0.7% and Pf growth 48h 65.0%.
Screening COC(=O)c1ccc2nc(Nc3nc4c(F)cc(F)cc4s3)sc2c1 returned Shiga inhibitor -14.5, CHX counter 57.2*, Sm TGR inh 1.5%, Pf growth 96h -26.8%, NS1 function inh 14.1% and Pf growth 48h 39.0%.
COC(=O)c1c(NC(=O)CC2SC(N)=NC2=O)sc2c1CCC(C)C2 (stereo unspecified) was read as Shiga inhibitor -10.8, CHX counter -0.8, Sm TGR inh inconclusive, Pf growth 96h 3.7µM*, NS1 function inh 17.1% and Pf growth 48h 4.7%.
For COc1cc(OC)cc(C(=O)NCC(=O)OCC(=O)C(C)(C)C)c1 the results were Shiga inhibitor -12.2, CHX counter 2.3, Sm TGR inh -14.2%, Pf growth 96h 13.0%, NS1 function inh -11.9% and Pf growth 48h -3.3%.
Screening C/C(=N/Oc1nc(C)cc(C)n1)c1ccc(F)cc1 returned Shiga inhibitor 41.0, CHX counter 20.8*, Sm TGR inh 21.0%, Pf growth 96h 6.7%, NS1 function inh -32.5% and Pf growth 48h 37.6%.
For CCc1cc2c(=O)n(Cc3ccco3)c(SCC(=O)NC3CCS(=O)(=O)C3)nc2s1 (stereo unspecified) the results were Shiga inhibitor -11.7, CHX counter 15.9, Sm TGR inh 15.8µM*, Pf growth 96h inconclusive and Pf growth 48h inconclusive.
`O=C(Cn1cnc2sc(-c3ccccc3)cc2c1=O)NCc1ccco1` gave Shiga inhibitor 19.6, CHX counter 7.4, Sm TGR inh 12.6µM*, NS1 function inh inconclusive and Pf growth 48h 8.0%.
`COc1ccc(CCNC(=O)CNCCc2ccc(F)cc2)cc1` gave Shiga inhibitor 0.9, CHX counter -2.3, Sm TGR inh 0.0%, Pf growth 96h -0.3% and NS1 function inh -3.3%.
Screening CN(c1ccc(C(=O)Nc2cccc(O)c2)cc1)S(=O)(=O)c1ccccc1 returned Shiga inhibitor 21.3, CHX counter 18.6*, Sm TGR inh 4.9%, Pf growth 96h -23.3%, NS1 function inh -11.3% and Pf growth 48h -5.0%.
Screening CCOC(=O)c1c(C)[nH]c(C)c1S(=O)(=O)N(C)CC(=O)Nc1cc(Cl)ccc1OC returned Sm TGR inh -0.7%.
Screening Cc1ccc(-n2nc3c(=O)n(CCCC(=O)N4CCCCC4)nc(C)c3c2C)cc1 returned Shiga inhibitor -8.7, CHX counter -1.3, Sm TGR inh -22.4%, Pf growth 96h inconclusive, NS1 function inh -1.3% and Pf growth 48h 9.28µM*.
`Cn1ncc2c(Nc3ccccc3Cl)nc(Nc3ccccc3Cl)nc21` gave Shiga inhibitor -5.2, CHX counter -4.3, Sm TGR inh -13.1%, Pf growth 96h inconclusive, NS1 function inh -2.4% and Pf growth 48h 7.38µM*.
Screening Cc1ccc(-c2cc(C(=O)Nc3ccc(S(=O)(=O)Nc4cc(C)on4)cc3)c3ccccc3n2)c(C)c1 returned Shiga inhibitor 9.3, CHX counter -0.7, Sm TGR inh 8.4%, Pf growth 96h 7.38µM*, NS1 function inh 15.9% and Pf growth 48h inconclusive.
For COC(=O)c1scc(-c2ccc(C)cc2)c1S(=O)(=O)N1CCN(c2ccc(OC)cc2)CC1 the results were Sm TGR inh -3.1%.
Screening CCc1nnc(NC(=O)C2CCCN2C(=O)Nc2ccccc2)s1 (stereo unspecified) returned Shiga inhibitor 9.6, CHX counter 5.3, Sm TGR inh 0.8%, Pf growth 96h 13.9%, NS1 function inh 3.0% and Pf growth 48h 6.4%.
For CCCc1ccc2oc(C(=O)N(Cc3ccncc3)CC3CCCO3)c(C)c2c1 (stereo unspecified) the results were Shiga inhibitor 19.6, CHX counter 12.3*, Sm TGR inh -16.1%, Pf growth 96h 17.5%, NS1 function inh -60.3% and Pf growth 48h 9.28µM*.
For CC(C)c1ccc(CNc2ccc3c(c2)ncn3C)cc1 the results were Shiga inhibitor 103.7*, CHX counter 59.9*, Sm TGR inh 5.2%, Pf growth 96h 24.6%, NS1 function inh -8.7% and Pf growth 48h 17.0%.
For COc1ccc(C)cc1N(C(=O)COc1ccccc1)c1nc2ccccc2s1 the results were Shiga inhibitor 15.2, CHX counter 1.5, Sm TGR inh 3.5%, Pf growth 96h inconclusive, NS1 function inh -4.5% and Pf growth 48h 10.4µM*.
`O=C(CSc1nc(=O)n(CCN2CCOCC2)c2c1CCC2)Nc1ccccc1` gave Sm TGR inh -8.2%.
